Compound activity deposited in PubChem BioAssay by several laboratories.
Compounds with a hit are over-represented: about 1.4% of the library has one in this group of screens.
V-ATPase pH – alters yeast V-ATPase proton transport; S. cerevisiae, pHLuorin cytosolic pH fluorescence; response, % at 10 µM; actives 0.37% (n = 350,000); AID 504577; in the data active = response mostly above about 7.3%, no sharp cut-off; inactive = mostly below about 5.4%; note: actives read high
Cardio protect – myocardial damage modulation in H9c2 cells. H9c2 cardiomyocytes, H2O2 injury protection, ATPLite, 2 h. protection from H2O2 cell death, % at 20 µM. actives 0.63% (n = 360,000). AID 588492;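 active = compounds giving at least 50% protection of heart cells from peroxide-induced death in the single-dose screen, raw or plate-pattern-corrected value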
p-CIP stab down – compounds decreasing mouse p/CIP protein stability. Q05BA5. decrease of EGFP signal, % at 10 µM. AID 1984. actives 0.01% (n = 290,000). F442A p/CIP-EGFP cells, EGFP fluorescence, 16 h;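 active = EGFP signal decrease of at least 30% at 10 µM or well 3 SD below plate mean, unless failing retest; inactive = the rest, including hits failing retest or dose response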
Yeast superoxide – caloric restriction mimetics inhibiting age-related superoxide in yeast; S. cerevisiae aged cells, superoxide DHE fluorescence; hits give low values; superoxide response (% of plate mean), % at 10 µM; actives 0.18% (n = 330,000);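 active = superoxide response under a set limit, about three screen SD below normal, cut at about 65% in these data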;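 note: yeast aged for seven days with compound at 30 °C before DHE staining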
MIN6 prolif – induces beta-cell replication in MIN6 cells. MIN6 cells proliferation, ATPlite luminescence, 48 h; cells starved in 0.2% serum; 100% = growth in 10% serum. proliferation, % at 10 µM. actives 0.29% (n = 330,000). AID 2380;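 active = compounds whose signal lies at least 3.5 SD above the mean of all wells on their plate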
HSV replic up – HSV replication enhancement. HSV replication augmentation in cells, fold increase. maximum fold increase. actives 0.005% (n = 220,000); in the data active = maximum fold increase above about 1.5; tested in PC3 cells
V-ATPase pH SP – yeast V-ATPase proton transport regulation; shares compounds with V-ATPase pH; S. cerevisiae pHLuorin cytosolic pH; response, % at 10 µM; actives 2% (n = 980); AID 602197; in the data active = response above about 24%
Hits are given with their value.

`CC(C)CCNC(=O)c1sc2ccc(S(=O)(=O)N3CCCCC3)cc2c1N` gave V-ATPase pH inactive, Cardio protect inactive, p-CIP stab down inactive, Yeast superoxide inactive, MIN6 prolif inactive and HSV replic up inactive.
For COCCn1c(=NC(=O)c2ccc(S(=O)(=O)N3CCCc4ccccc43)cc2)sc2cc(S(C)(=O)=O)ccc21 the results were V-ATPase pH inactive, Cardio protect inactive, p-CIP stab down inactive, Yeast superoxide inactive, MIN6 prolif inactive and HSV replic up inactive.
COC(=O)c1ccc(-n2c(C)cc(C(=O)CSc3cccc[n+]3[O-])c2C)cc1 was read as V-ATPase pH 11.6, Cardio protect inactive, p-CIP stab down inactive, Yeast superoxide inactive, MIN6 prolif inactive, HSV replic up inactive and V-ATPase pH SP inactive.
For O=C(Cn1cnc2ccccc21)N/N=C/c1cccnc1 the results were V-ATPase pH inactive, Cardio protect inactive, p-CIP stab down inactive, Yeast superoxide inactive, MIN6 prolif inactive and HSV replic up inactive.
C[C@@H]1CN([C@@H](C)CO)C(=O)CCCn2nncc2CO[C@@H]1CN(C)S(=O)(=O)c1ccccc1 was read as V-ATPase pH inactive and Cardio protect inactive.
For Cc1ccc(S(=O)(=O)/N=C2/NC(=O)/C(=C\c3ccccc3)S2)cc1 the results were V-ATPase pH inactive, Cardio protect inactive, Yeast superoxide inactive and MIN6 prolif inactive.
For COCCn1c(SCC(=O)NNC(=O)c2ccc(OC)c(OC)c2)nc2ccccc2c1=O the results were V-ATPase pH inactive, Cardio protect inactive, p-CIP stab down inactive, Yeast superoxide inactive, MIN6 prolif inactive and HSV replic up inactive.
For C=C(C)CSc1nnc(-c2ccc(OC)c(OC)c2)n1N the results were V-ATPase pH 8.7, Cardio protect inactive, p-CIP stab down inactive, Yeast superoxide inactive, MIN6 prolif inactive, HSV replic up inactive and V-ATPase pH SP inactive.
For CCOc1ccc(N2CC(C(=O)Nc3ccc(S(=O)(=O)Nc4nccs4)cc3)CC2=O)cc1 (configuration not stated) the results were V-ATPase pH inactive, Cardio protect inactive, p-CIP stab down inactive, Yeast superoxide inactive and MIN6 prolif inactive.
For CCOC(=O)c1cnc2cc(C)nn2c1C the results were V-ATPase pH inactive, Cardio protect inactive, p-CIP stab down inactive, Yeast superoxide inactive, MIN6 prolif inactive and HSV replic up inactive.
CCOC(=O)CCCNC(=O)COC(=O)CCC(=O)c1ccc(F)cc1 was read as V-ATPase pH inactive, Cardio protect inactive, p-CIP stab down inactive, Yeast superoxide inactive, MIN6 prolif inactive, HSV replic up inactive and V-ATPase pH SP inactive.
Screening CCN(CC(=O)Nc1c(F)cccc1F)C(=O)Cc1c[nH]c2ccccc12 returned V-ATPase pH inactive, Cardio protect inactive, Yeast superoxide inactive and MIN6 prolif inactive.
`C=CCc1ccc(OCCOCCN(C)C)c(OC)c1` gave V-ATPase pH 12, Cardio protect inactive, p-CIP stab down inactive, Yeast superoxide inactive, MIN6 prolif inactive, HSV replic up inactive and V-ATPase pH SP inactive.
CCC(C)NCCOCCOc1ccc(C)cc1Br (configuration not stated) was read as V-ATPase pH 35.8, Cardio protect inactive, p-CIP stab down inactive, Yeast superoxide inactive, MIN6 prolif inactive, HSV replic up inactive and V-ATPase pH SP inactive.
`COc1ccc(CCNC(=O)C(=O)N2CCCCC2)cc1OC` gave V-ATPase pH inactive, Cardio protect inactive, p-CIP stab down inactive, Yeast superoxide inactive, MIN6 prolif inactive and HSV replic up inactive.
For COc1cc(/C=C/C(=O)NC2CCCCC2)cc(OC)c1OC the results were V-ATPase pH 8.8, Cardio protect inactive, p-CIP stab down inactive, Yeast superoxide inactive, MIN6 prolif inactive and V-ATPase pH SP inactive.
Screening COc1ccccc1OCCNC(=O)CCNC(=O)c1ccccc1OC returned V-ATPase pH inactive, Cardio protect inactive, Yeast superoxide inactive and MIN6 prolif inactive.
CCOC(=O)c1c(N)sc(C(=O)N(C)C)c1C was read as V-ATPase pH 14.6, Cardio protect inactive, p-CIP stab down inactive, Yeast superoxide inactive, MIN6 prolif inactive, HSV replic up inactive and V-ATPase pH SP inactive.
`CCCCCC(=O)N1C[C@H](n2cc(-c3ccc(F)cc3)nn2)[C@@H](O)C[C@@H]1c1ccc(C)cc1` gave V-ATPase pH 6.8, Cardio protect inactive and V-ATPase pH SP inactive.
O=C(NCCNC(=O)c1ccc(F)cc1)c1ccc(F)cc1 was read as V-ATPase pH inactive, Cardio protect inactive, Yeast superoxide inactive, MIN6 prolif inactive and V-ATPase pH SP inactive.
O=C(CSc1nc(=O)n(CCCN2CCOCC2)c2c1CCCC2)Nc1ccc(F)cc1F was read as V-ATPase pH 6.0, Cardio protect inactive, Yeast superoxide inactive, MIN6 prolif inactive and V-ATPase pH SP inactive.
`COC/C=C/C1=CC2=CC(=O)C(C)(OC(=O)c3cnc4ccccc4n3)C(=O)C2=CN1C1CC1` (configuration not stated) gave V-ATPase pH 12, Cardio protect inactive, Yeast superoxide inactive, MIN6 prolif inactive, HSV replic up inactive and V-ATPase pH SP inactive.
O=C(NCCSCc1ccccc1)c1ccc(F)cc1 was read as V-ATPase pH inactive, Cardio protect inactive, p-CIP stab down inactive, Yeast superoxide inactive, MIN6 prolif inactive and HSV replic up inactive.
Screening CC(C)Oc1ccccc1NC(=O)CSc1nccn1C returned V-ATPase pH inactive, Cardio protect inactive, p-CIP stab down inactive, Yeast superoxide inactive and MIN6 prolif inactive.
Screening Cc1cc(Br)ccc1NC(=O)CN(C)C(=O)C1CCN(C(=O)c2ccc(F)cc2)CC1 returned V-ATPase pH 12, Cardio protect inactive, Yeast superoxide inactive, MIN6 prolif inactive and V-ATPase pH SP inactive.
For COCCCNC(=O)C(Cc1ccccc1)NS(=O)(=O)c1ccc2c(c1)c(=O)n(C)c(=O)n2C (configuration not stated) the results were V-ATPase pH 16, Cardio protect inactive, p-CIP stab down inactive, Yeast superoxide inactive, MIN6 prolif inactive, HSV replic up inactive and V-ATPase pH SP inactive.
Screening Clc1ccccc1CSC1=NCCCN1 returned V-ATPase pH inactive, Cardio protect inactive, p-CIP stab down inactive, Yeast superoxide inactive, MIN6 prolif inactive, HSV replic up inactive and V-ATPase pH SP inactive.
Screening CC(=O)N1c2ccc(S(=O)(=O)N3CCCC3C(=O)Nc3ccc(C)cc3)cc2CC1C (configuration not stated) returned V-ATPase pH inactive, Cardio protect inactive, p-CIP stab down inactive, Yeast superoxide inactive and MIN6 prolif inactive.
Screening COc1cccc2c(Nc3ccccc3C)cc(C)nc12 returned V-ATPase pH inactive, Cardio protect inactive, p-CIP stab down inactive, Yeast superoxide inactive and MIN6 prolif inactive.
For CCN(CC)C(=O)CNC(=O)Cc1ccc(Cl)cc1 the results were V-ATPase pH 9.5, Cardio protect inactive, p-CIP stab down inactive, Yeast superoxide inactive, MIN6 prolif inactive, HSV replic up inactive and V-ATPase pH SP inactive.
`COc1cc(C(=O)NCc2nnc(SCC(=O)N3CCOCC3)o2)cc(OC)c1OC` gave V-ATPase pH 16, Cardio protect inactive, p-CIP stab down inactive, Yeast superoxide inactive, MIN6 prolif inactive, HSV replic up inactive and V-ATPase pH SP inactive.
